Experimental data: the supplement of paper PMC3342239
Where a name gives a salt, the structure may show the parent alone.

Test system: Saccharomyces cerevisiae
Assay: fraction of cells in G1 phase (DNA content, flow cytometry); higher = more cells with unreplicated DNA (G1 delay)
Settings: temperature: 30 C, YPD
Procedure, shortened: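 Yeast (S. cerevisiae) in YPD at 30°C was treated with library drugs, and cells were then fixed in ethanol, stained with SYTOX Green and counted by flow cytometry over 10,000 events. Sensitized JTY2953 diluted 1∶200 from an overnight culture got a final 20 µg/ml and was fixed 6–7 h later; other runs dosed dividing JTY2953 (fixed at 6 h) or BY4741 (fixed at 4.33 h). G1 fraction means the Dean-Jett-Fox G1 peak area relative to the G1 and G2/M areas together.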

[1] = BY4741 PDR5+ SNQ2+, drug added to: actively dividing cells, 4.33 h
[2] = JTY2953 pdr5 snq2 (sensitized), drug added to: actively dividing cells, 6 h
[3] = JTY2953 pdr5 snq2 (sensitized), drug added to: cultures diluted from stationary phase, 6-7 h

| Compound | fraction of cells in G1 phase [1] | fraction of cells in G1 phase [2] | fraction of cells in G1 phase [3] |
| --- | --- | --- | --- |
| COC(=O)[C@H](c1ccccc1Cl)N1CCc2sccc2C1 [Clopidogrel sulfate] (62.1449 µM) | 0.459 | 0.719 | 0.642 |
| COC(=O)C1=C(C)NC(C)=C(C(=O)OCC(C)C)C1c1ccccc1[N+](=O)[O-] (centres undefined) [Nisoldipine] (51.4901 µM) | – | 0.587 | 0.605 |
| Clc1ccc(Nc2nnc(Cc3ccncc3)c3ccccc23)cc1 [Vatalanib] (57.6664 µM) | – | 0.691 | 0.699 |
| CNCCC(Oc1ccc(C(F)(F)F)cc1)c1ccccc1 (centres undefined) [Fluoxetine HCl] (64.655 µM) | 0.43 | – | 0.17 |
